Assay outcomes from PubChem BioAssay.
EBV gp42 block – inhibitors of Epstein-Barr virus glycoprotein 42 | Q1HVG2 | Fluorescence polarization binding assay, mP read-out | 220,000 compounds, 0.42% hits | inhibition, % (tested at 21.74 µM); in the data active = inhibition above about 50%
Target sequence (Q1HVG2 whole entry, looked up): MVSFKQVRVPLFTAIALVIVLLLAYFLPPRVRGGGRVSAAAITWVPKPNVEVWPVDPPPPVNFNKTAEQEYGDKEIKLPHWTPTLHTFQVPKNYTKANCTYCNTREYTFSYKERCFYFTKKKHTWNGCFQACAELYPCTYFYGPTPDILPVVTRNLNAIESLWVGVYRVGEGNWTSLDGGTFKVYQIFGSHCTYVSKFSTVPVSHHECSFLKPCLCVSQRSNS
MEX-5 binding – C. elegans MEX-5 TCR-2 RNA binding activity; Q9XUB2; 300,000 compounds, 0.38% hits; MEX-5/FITC-TCR2 RNA binding, fluorescence polarization; active compounds read low; activity score (negative = inhibition of binding), % at 10 µM; AID 1832;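 active = inhibition past about -25% in most replicates, and total fluorescence under double the plate's negative control median, limit read from the data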
MCL1-BIM inh – disrupts human MCL1 binding to BIM-BH3 peptide. GST-MCL1 / FITC-Bim-BH3 fluorescence polarization. inhibition, % at 10.9 µM. 320,000 compounds, 0.68% hits. AID 2057;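 active = inhibition above the mean inhibition of all tested compounds plus 3 SD, set per campaign, cut at about 40% in these data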;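 also: higher means more loss of mP so more displacement of Bim peptide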
BCLXL inh – Bcl-xL (human) inhibition; GST-Bcl-xL / FITC-Bim BH3 peptide fluorescence polarization; inhibition, % at 10.9 µM; 320,000 compounds, 0.7% hits;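 active = inhibition above the mean of all tested compounds plus 3 SD, cutoff set per campaign, cut at about 30% in these data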;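 also: inhibitors lower millipolarization by displacing the labeled peptide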
GLD-1 TGE inh – GLD-1-TGE RNA interaction inhibition (C. elegans) | Q17339 | purified GLD-1 + fluorescein TGE RNA, fluorescence polarization | inhibition, % at 5.96 µM | 320,000 compounds, 0.44% hits | AID 2280;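 active = percent inhibition above a per-plate cutoff, the plate mean of test compounds plus 3 SD, cut at about 30% in these data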
Target sequence (Q17339 whole entry, looked up): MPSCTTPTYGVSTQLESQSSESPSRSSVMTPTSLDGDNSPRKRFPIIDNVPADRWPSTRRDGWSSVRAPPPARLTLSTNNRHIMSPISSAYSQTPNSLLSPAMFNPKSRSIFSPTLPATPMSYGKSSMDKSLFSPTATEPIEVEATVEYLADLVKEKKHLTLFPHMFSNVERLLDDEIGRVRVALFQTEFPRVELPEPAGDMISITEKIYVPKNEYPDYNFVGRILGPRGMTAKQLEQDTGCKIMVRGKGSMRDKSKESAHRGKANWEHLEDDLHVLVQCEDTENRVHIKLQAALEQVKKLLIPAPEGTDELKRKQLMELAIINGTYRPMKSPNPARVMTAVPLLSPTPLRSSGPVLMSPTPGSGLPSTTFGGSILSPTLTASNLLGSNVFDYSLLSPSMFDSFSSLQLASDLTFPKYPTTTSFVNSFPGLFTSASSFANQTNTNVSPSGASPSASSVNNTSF
Bcl-xL conf – Bcl-xL (human) inhibition, MCL1 counter-screen confirmation | shares compounds with MCL1-BIM inh | GST-Bcl-xL / FITC-Bim BH3 peptide FP binding | inhibition, % at 10.9 µM | 1,700 compounds, 54% hits;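 active = inhibition above a cutoff equal to the mean inhibition of all tested compounds plus 3 SD, cut at about 30% in these data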
MCL1 inh confirm – confirmation of human MCL1 and BIM-BH3 interaction inhibitors | shares compounds with MCL1-BIM inh | GST-MCL1 / FITC-Bim-BH3 fluorescence polarization | inhibition, % at 10.9 µM | 1,700 compounds, 61% hits | AID 2168;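 active = inhibition above the average of all tested compounds plus 3 SD, cut at about 40% in these data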
GLD1 RNA confirm – GLD-1 TGE RNA interaction inhibition, confirmation. GLD-1/FL-TGE RNA fluorescence polarization, biochemical. 550 compounds, 10% hits. inhibition, % at 5.96 µM. shares compounds with GLD-1 TGE inh;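 active = average inhibition across triplicates above the hit cutoff set in the primary screen, cut at about 32% in these data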
Large screens that a line does not name were inactive (follow-up assays come after a bar, where shown). Shown are actives, neighbours in structure and some others; about 1.3% of the full set was active somewhere.

Cc1cccc2c(N=Nc3ccccc3)c(O)[nH]c12	none (no result: EBV gp42 block)
CCOC(=O)C1=C(C)OC(N)=C(C#N)C1c1cc2c(cc1[N+](=O)[O-])OCO2 (stereo unspecified)	MCL1-BIM inh 44, BCLXL inh 36, GLD-1 TGE inh 38 | Bcl-xL conf 49 | MCL1 inh confirm 73 | GLD1 RNA confirm inactive
CSc1nnc(SCC(=O)N(C)c2c(N)n(Cc3ccccc3)c(=O)[nH]c2=O)s1	none (no result: EBV gp42 block)
Clc1cc(Cl)c2nc(N3CCCCC3)sc2c1	none
CC(C)(C)c1ccccc1NC(=O)c1c(O)c2cccc3c2n(c1=O)CC3	none
CC(=O)c1ccc(-n2c(-c3cc(-c4ccco4)[nH]n3)n[nH]c2=S)cc1	none
CCCn1c(N)c(C(=O)CSc2nnc(Cc3cccs3)n2C2CC2)c(=O)n(C)c1=O	none (no result: EBV gp42 block, MEX-5 binding)
Cc1cccc(N(Cc2ccccc2)C(=O)c2ccccc2S(C)(=O)=O)c1	none (no result: EBV gp42 block)
S=C(NCc1ccco1)N1CCN(c2ccccc2Cl)CC1	none (no result: MEX-5 binding)
CCCCNC1=CC(=O)C(=O)c2ccccc21	none
O=C1C2C3C=CC(C4CC34)C2C(=O)N1/N=C/c1ccc(-c2ccc(F)cc2[N+](=O)[O-])o1 (stereo unspecified)	MCL1-BIM inh 84, BCLXL inh 74, GLD-1 TGE inh 55 | Bcl-xL conf inactive | MCL1 inh confirm inactive | GLD1 RNA confirm inactive
O=C(CSc1nc2c(c(=O)[nH]1)CCC2)Nc1cccc(F)c1	none (no result: EBV gp42 block)
CCOC(=O)CC(=O)CSc1nc(-c2cccnc2)cc(C)c1C#N	MCL1-BIM inh 62, BCLXL inh 61, GLD-1 TGE inh 36 | Bcl-xL conf inactive | MCL1 inh confirm inactive | GLD1 RNA confirm inactive
O=C1C(Cl)=C(N2CCN(Cc3ccccc3)CC2)C(=O)N1Cc1ccccc1	MCL1-BIM inh 56, BCLXL inh 57, GLD-1 TGE inh 34 | Bcl-xL conf inactive | MCL1 inh confirm inactive | GLD1 RNA confirm inactive
CC1(C)Cc2c(sc3nc4n(-c5ccccc5)cnn4c(=O)c23)CO1	none
N#Cc1ccsc1NC(=O)CN1C(=O)NC2(CCCC2)C1=O	MCL1-BIM inh 71, BCLXL inh 66, GLD-1 TGE inh 54 (no result: EBV gp42 block) | Bcl-xL conf 59 | MCL1 inh confirm 94 | GLD1 RNA confirm inactive
CCCOc1ccc(C2C3=C(CCCC3=O)N(CC(=O)O)C3=C2C(=O)CCC3)cc1OCC	MCL1-BIM inh 101, BCLXL inh 81, GLD-1 TGE inh 33 (no result: EBV gp42 block) | Bcl-xL conf inactive | MCL1 inh confirm inactive | GLD1 RNA confirm inactive
O=Cc1c(N2CCN(CCO)CC2)nc2ccccn2c1=O	MCL1-BIM inh 69, BCLXL inh 60, GLD-1 TGE inh 41 (no result: EBV gp42 block) | Bcl-xL conf 54 | MCL1 inh confirm 77 | GLD1 RNA confirm inactive
O=C1C=C(O)c2cccc3cccc1c23	MCL1-BIM inh 86, BCLXL inh 71, GLD-1 TGE inh 36 (no result: EBV gp42 block) | Bcl-xL conf 67 | MCL1 inh confirm 86 | GLD1 RNA confirm 57
c1ccc(-c2nc(SCc3nc4ccccc4[nH]3)c3oc4ccccc4c3n2)cc1	none (no result: EBV gp42 block, MEX-5 binding, MCL1-BIM inh, BCLXL inh)
COCCCNC(=O)c1c(N)n(-c2ccc3c(c2)OCO3)c2nc3ccccc3nc12	MCL1-BIM inh 58, BCLXL inh 48, GLD-1 TGE inh 49 (no result: EBV gp42 block) | Bcl-xL conf inactive | MCL1 inh confirm inactive | GLD1 RNA confirm inactive
O=C(N/N=C/c1ccc(Cl)cc1Cl)c1ccncc1	none (no result: EBV gp42 block)
Cc1cc(S(=O)(=O)Nc2nc(CN3CCOCC3)nc3sc4c(c23)CCCC4)ccc1F	none
O=c1[nH]c(Nc2ccc(F)cc2)cc2ccccc12	MCL1-BIM inh 66, BCLXL inh 54, GLD-1 TGE inh 66 | Bcl-xL conf inactive | MCL1 inh confirm inactive | GLD1 RNA confirm inactive
COCCCNC(=O)CSc1ccsc1[N+](=O)[O-]	none
O=C1c2ccccc2C(=O)c2c1cccc2N(CCO)CCO	MEX-5 binding -42, MCL1-BIM inh 65, BCLXL inh 72, GLD-1 TGE inh 46 (no result: EBV gp42 block) | Bcl-xL conf 58 | MCL1 inh confirm 77 | GLD1 RNA confirm 50
Cc1ccc(C(=O)NNC(=O)c2ccc(NS(=O)(=O)c3cccs3)cc2)o1	MCL1-BIM inh active, BCLXL inh 61, GLD-1 TGE inh 46 (no result: EBV gp42 block, MEX-5 binding) | Bcl-xL conf inactive | MCL1 inh confirm inactive | GLD1 RNA confirm inactive
Cc1cccc(-c2nc(C#N)c(N3CCC(C)CC3)o2)c1	none (no result: EBV gp42 block, MCL1-BIM inh, BCLXL inh, GLD-1 TGE inh)
O=Cc1ccc(OCC(=O)N2CCOCC2)cc1	none
O=C(N/N=C/c1cc(Br)c(Br)o1)c1cccnc1	MCL1-BIM inh 126, BCLXL inh 94, GLD-1 TGE inh 40 | Bcl-xL conf 34 | MCL1 inh confirm 44 | GLD1 RNA confirm inactive
Cc1ccsc1C(=O)OCC(=O)Nc1c(Cl)cccc1C(F)(F)F	none
O=C(O)CCCC(=O)N1CCN(c2nc(-c3ccccc3Cl)c3cc(Br)ccc3n2)CC1	none (no result: EBV gp42 block)
OCCC1CN(Cc2cccc3nccnc23)CCN1Cc1ccc(F)cc1 (stereo unspecified)	MCL1-BIM inh 60, BCLXL inh 60, GLD-1 TGE inh 46 | Bcl-xL conf inactive | MCL1 inh confirm inactive | GLD1 RNA confirm inactive
O=C1C=C(Nc2cccc3cccnc23)c2ccccc2C1=O	MEX-5 binding -31, MCL1-BIM inh 59, BCLXL inh 55, GLD-1 TGE inh 34 (no result: EBV gp42 block) | Bcl-xL conf 45 | MCL1 inh confirm 46 | GLD1 RNA confirm inactive
COc1ccc(N2CCCC2)c(NC(=O)c2ccc(Br)o2)c1	MCL1-BIM inh 56, BCLXL inh 48, GLD-1 TGE inh 38 (no result: EBV gp42 block) | Bcl-xL conf inactive | MCL1 inh confirm inactive | GLD1 RNA confirm 41
CC(=O)c1ccc(C(=O)N2CCC(n3nccc3NC(=O)C3CC3)CC2)cc1	none (no result: EBV gp42 block)
C=CCOc1ccc(C2C3=C(CCCC3=O)N(CC(=O)O)C3=C2C(=O)CCC3)cc1OCC	none (no result: EBV gp42 block)
CCN1C(=O)/C(=C\c2ccc(-c3cccc(C(=O)OC)c3)o2)SC1=Nc1ccc(C(=O)O)cc1	none (no result: EBV gp42 block)
Cc1cccc(-n2c(SCc3cc(=O)n4ccsc4n3)nc3ccccc32)c1	EBV gp42 block 78, MCL1-BIM inh 67, BCLXL inh 73, GLD-1 TGE inh 43 | Bcl-xL conf 63 | MCL1 inh confirm 89 | GLD1 RNA confirm inactive
CCCCC1OC23CCCCC2C(C#N)(C(=N)O3)C1(C#N)C#N (stereo unspecified)	MCL1-BIM inh 78, BCLXL inh 78, GLD-1 TGE inh 54 | Bcl-xL conf inactive | MCL1 inh confirm inactive | GLD1 RNA confirm inactive
